Laboratory results taken from PubChem BioAssay.
Activity calls are given as the source filed them. Cut-off read from the data, not from the text of the source, unless noted: active = inhibition above about 30%; inactive = the rest.

What was measured:
[1] = target: Nuclear receptor coactivator 3 (Homo sapiens) (UniProt Q9Y6Q9); assay: NCOA3 GAL4-fusion reporter inhibition – cell-based, luminescence, quadruplicate, confirmation (AID 588792;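 active = mean inhibition over 43.08%, the solvent-only control mean plus 3 SD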;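 note: 0% = DMSO treated cells and 100% = gossypol at 36 µM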); conditions: HEK293 GAL4-SRC3 luciferase reporter, at 3.6 µM, hits give high values
Nuclear receptor coactivator 3 (Homo sapiens), sequence (Q9Y6Q9 whole entry, looked up, the tested form may be a part): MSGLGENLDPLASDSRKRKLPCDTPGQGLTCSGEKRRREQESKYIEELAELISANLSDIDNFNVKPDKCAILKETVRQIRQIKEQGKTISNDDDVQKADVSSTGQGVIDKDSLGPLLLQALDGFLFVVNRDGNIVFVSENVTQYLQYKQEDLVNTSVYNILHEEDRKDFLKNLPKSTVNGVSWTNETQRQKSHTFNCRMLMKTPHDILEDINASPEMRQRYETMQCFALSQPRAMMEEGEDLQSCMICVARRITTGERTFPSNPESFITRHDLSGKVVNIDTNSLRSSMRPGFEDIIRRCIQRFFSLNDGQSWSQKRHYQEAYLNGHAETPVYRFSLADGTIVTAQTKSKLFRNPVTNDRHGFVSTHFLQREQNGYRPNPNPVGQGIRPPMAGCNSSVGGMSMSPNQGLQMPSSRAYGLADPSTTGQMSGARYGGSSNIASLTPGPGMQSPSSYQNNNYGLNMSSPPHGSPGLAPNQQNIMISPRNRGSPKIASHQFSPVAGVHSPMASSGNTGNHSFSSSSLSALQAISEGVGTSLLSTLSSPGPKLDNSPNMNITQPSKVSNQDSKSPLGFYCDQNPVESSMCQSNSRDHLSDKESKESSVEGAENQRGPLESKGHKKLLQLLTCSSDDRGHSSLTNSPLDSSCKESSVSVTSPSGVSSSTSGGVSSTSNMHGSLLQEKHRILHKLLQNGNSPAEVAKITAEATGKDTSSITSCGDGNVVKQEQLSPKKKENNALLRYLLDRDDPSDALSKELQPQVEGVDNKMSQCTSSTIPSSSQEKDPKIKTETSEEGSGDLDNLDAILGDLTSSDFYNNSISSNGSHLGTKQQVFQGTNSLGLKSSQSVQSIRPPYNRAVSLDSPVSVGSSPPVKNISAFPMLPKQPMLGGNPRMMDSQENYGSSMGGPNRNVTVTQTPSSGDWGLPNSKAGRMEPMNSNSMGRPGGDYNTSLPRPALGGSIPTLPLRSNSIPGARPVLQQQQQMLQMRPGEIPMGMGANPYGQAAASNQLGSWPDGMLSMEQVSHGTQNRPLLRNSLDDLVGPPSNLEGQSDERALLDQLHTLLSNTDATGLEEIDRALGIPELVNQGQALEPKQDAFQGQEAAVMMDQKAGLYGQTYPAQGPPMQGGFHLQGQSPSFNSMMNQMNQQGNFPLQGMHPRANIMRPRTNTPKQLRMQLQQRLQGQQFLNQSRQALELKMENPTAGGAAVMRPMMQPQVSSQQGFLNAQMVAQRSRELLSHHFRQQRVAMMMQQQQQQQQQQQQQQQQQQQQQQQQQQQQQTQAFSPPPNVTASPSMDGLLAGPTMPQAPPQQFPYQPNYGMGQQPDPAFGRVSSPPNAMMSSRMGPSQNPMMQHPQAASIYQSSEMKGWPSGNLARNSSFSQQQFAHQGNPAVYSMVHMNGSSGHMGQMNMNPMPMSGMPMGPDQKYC

[2] = system: transactivating tegument protein VP16 (Human herpesvirus 1), Gal4-VP16 luciferase reporter; assay: repression of VP16-driven luciferase reporter – cell-based, luminescence, high throughput, counter-screen for SRC3 inhibitor project (AID 588794); conditions: mammalian cells, at 3.6 µM, hits give high values
[3] = target: Nuclear receptor coactivator 1 (Homo sapiens) (UniProt Q15788); assay: NCOA1 GAL4-fusion reporter inhibition – cell-based, luminescence, quadruplicate, confirmation (AID 588820;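 active = mean inhibition above 46.68%, the untreated control wells mean plus 3 SD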;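 note: 0% = DMSO wells and 100% = gossypol 36 µM treated wells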); conditions: HEK293 GAL4-SRC1 luciferase reporter, at 3.6 µM, hits give high values
Nuclear receptor coactivator 1 (Homo sapiens), sequence (Q15788 whole entry, looked up, the tested form may be a part): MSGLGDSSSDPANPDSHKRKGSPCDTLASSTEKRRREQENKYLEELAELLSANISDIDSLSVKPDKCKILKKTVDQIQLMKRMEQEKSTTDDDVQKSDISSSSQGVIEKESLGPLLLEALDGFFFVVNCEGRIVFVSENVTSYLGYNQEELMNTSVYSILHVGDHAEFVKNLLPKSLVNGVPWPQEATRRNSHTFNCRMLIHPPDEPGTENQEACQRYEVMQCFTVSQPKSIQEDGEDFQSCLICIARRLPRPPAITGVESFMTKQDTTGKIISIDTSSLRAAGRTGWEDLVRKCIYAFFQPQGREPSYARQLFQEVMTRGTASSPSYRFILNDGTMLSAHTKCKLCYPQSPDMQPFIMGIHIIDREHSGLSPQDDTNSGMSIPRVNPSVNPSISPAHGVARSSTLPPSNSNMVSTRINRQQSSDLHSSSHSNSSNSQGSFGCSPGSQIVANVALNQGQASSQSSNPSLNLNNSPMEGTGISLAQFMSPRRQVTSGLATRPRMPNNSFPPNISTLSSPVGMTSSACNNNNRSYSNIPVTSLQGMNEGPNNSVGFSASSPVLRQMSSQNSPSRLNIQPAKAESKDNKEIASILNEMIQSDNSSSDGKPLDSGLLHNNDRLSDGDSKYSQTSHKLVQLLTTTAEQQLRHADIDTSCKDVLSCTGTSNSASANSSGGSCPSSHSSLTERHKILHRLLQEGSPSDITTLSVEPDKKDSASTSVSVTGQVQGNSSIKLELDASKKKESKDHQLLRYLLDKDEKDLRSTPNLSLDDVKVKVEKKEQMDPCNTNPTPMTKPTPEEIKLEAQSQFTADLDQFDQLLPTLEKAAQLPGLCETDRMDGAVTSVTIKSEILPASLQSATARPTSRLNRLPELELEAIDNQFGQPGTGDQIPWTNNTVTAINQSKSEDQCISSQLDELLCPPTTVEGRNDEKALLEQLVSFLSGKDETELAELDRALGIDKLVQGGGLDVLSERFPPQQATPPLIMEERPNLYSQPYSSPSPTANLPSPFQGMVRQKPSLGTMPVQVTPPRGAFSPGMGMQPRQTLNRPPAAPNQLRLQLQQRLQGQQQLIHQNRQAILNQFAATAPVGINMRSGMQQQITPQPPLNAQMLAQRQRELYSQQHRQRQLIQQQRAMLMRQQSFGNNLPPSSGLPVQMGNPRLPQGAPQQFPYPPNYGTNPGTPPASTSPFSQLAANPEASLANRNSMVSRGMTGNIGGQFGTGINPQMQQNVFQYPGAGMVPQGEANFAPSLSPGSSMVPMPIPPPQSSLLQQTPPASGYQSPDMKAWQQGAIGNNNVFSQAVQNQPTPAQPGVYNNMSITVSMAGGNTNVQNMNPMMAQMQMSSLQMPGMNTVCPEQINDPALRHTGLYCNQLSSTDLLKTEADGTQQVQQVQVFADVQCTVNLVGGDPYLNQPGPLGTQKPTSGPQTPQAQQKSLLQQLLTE

[4] = repression of VP16-driven luciferase reporter – cell-based, luminescence, high throughput, counter-screen for SRC1 inhibitor project (AID 588824; in the data active = inhibition above about 25%); conditions: cell-based VP16 transactivation luciferase luminescence; at 3.6 µM; hits give high values
[5] = system: transactivating tegument protein VP16 (Human herpesvirus 1); assay: compounds suppressing VP16-driven luciferase signal – cell-based, luminescence, single concentration, counter-screen for SRC2 inhibitor project (AID 652007; in the data active = inhibition above about 36%); conditions: cell-based VP16 transactivation luciferase reporter, at 8.9 µM, hits give high values
[6] = target: Nuclear receptor coactivator 2 (Homo sapiens) (UniProt Q15596); assay: inhibition of GAL4-SRC2 driven luciferase expression – cell-based, luminescence, HEK293, triplicate, confirmation (AID 652008;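 active = mean inhibition above 46.5%, the solvent-only control mean plus 3 SD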;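 note: 0% = DMSO-treated cells and 100% = Gossypol at 36 µM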); conditions: HEK293 GAL4-SRC2 luciferase reporter, at 8.9 µM, hits give high values
Nuclear receptor coactivator 2 (Homo sapiens), sequence (Q15596 whole entry, looked up, the tested form may be a part): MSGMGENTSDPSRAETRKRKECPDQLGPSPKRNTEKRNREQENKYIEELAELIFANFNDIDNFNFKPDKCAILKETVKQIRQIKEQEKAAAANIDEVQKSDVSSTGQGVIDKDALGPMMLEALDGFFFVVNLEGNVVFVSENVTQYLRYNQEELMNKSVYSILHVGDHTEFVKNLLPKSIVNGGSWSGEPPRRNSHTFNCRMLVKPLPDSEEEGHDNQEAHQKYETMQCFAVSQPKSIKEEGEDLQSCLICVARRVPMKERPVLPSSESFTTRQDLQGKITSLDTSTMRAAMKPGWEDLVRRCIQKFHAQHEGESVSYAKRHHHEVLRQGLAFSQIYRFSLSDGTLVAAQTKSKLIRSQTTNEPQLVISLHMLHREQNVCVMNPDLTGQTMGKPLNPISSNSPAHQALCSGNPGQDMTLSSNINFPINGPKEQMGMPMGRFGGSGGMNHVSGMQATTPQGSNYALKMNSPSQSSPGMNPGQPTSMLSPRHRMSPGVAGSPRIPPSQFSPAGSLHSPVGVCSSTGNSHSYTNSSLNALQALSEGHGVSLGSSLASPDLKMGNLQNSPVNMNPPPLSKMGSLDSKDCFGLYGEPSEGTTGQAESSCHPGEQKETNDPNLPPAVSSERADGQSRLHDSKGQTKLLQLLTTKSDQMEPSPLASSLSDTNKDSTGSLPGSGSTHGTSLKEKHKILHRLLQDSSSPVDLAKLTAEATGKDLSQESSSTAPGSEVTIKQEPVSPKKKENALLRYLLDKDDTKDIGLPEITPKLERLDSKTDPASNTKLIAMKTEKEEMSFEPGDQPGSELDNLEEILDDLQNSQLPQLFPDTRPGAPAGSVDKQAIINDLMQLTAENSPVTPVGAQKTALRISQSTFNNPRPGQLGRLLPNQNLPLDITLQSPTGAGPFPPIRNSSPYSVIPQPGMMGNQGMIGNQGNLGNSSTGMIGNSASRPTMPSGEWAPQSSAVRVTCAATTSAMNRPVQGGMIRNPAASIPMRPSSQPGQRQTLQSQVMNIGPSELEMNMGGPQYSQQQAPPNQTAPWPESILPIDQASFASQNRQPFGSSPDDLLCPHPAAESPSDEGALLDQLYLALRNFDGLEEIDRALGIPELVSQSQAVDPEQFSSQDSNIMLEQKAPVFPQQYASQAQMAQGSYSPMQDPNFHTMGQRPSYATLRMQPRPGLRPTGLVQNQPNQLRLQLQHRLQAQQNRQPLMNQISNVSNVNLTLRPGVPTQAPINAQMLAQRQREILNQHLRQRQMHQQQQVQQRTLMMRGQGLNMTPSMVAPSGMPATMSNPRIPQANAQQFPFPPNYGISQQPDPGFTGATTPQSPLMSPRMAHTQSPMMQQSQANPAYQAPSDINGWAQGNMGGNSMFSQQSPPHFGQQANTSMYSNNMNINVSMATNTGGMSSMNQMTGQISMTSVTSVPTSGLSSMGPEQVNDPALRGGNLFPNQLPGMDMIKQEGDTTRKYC

Measured: inhibition

Cc1c(/C(O)=C2/C(=O)C(=O)N(CCN3CCOCC3)C2c2ccco2)cnn1-c1ccccc1 (centres undefined)
inactive: [1] 23.3% | [2] 5.75% | [3] -20.6% | [4] -37.5% | [5] -7.38% | [6] 39%

O=C1NC(=S)N/C1=C/c1cccnc1
active: [2] 32% | [4] 31.8%
inactive: [1] 39.1% | [3] 44.9% | [5] -3.45% | [6] 43.8%

O=C1CCCCC1Sc1nnc(-c2ccc3c(c2)OCO3)o1 (centres undefined)
inactive: [1] -5.91% | [2] -22.1% | [3] -129% | [4] -49.6% | [5] 34%
active: [6] 53.1%

COc1ccc(C(=O)CN2C(=O)c3ccccc3S2(=O)=O)cc1
active: [1] 57.4% | [2] 57.1% | [4] 55.6% | [5] 72.1% | [6] 78.4%
inactive: [3] -21.8%

CS(=O)(=O)N(CCC#N)Cc1ccc(/C=C2\C(=O)Nc3ccccc32)o1
inactive: [5] 4.75% | [6] 11.8%
active: [1] 55.2% | [2] 37.4% | [3] 52.9% | [4] 29.3%

COC(=O)CCNc1ccc2c(c1)OCCO2
inactive: [1] 7.16% | [2] -2.66% | [3] -12.2% | [4] -15.9% | [5] -9.29% | [6] 39.5%

CC1=C(C(=O)OCc2ccc3c(c2)OCO3)C(c2ccc(Cl)cc2)NC(=O)N1 (centres undefined)
active: [1] 86% | [2] 74.7% | [3] 69.2% | [4] 74.8%
inactive: [5] 29.9% | [6] 46.3%

O=C(/C=C/c1ccccc1)CC(O)(c1ccccc1)C(F)(F)F (centres undefined)
inactive: [1] 38.5% | [3] 12.9% | [5] 21.8% | [6] 32.7%
active: [2] 31% | [4] 45.9%

Nc1ccc2c(c1)OC1(CCCC1)O2
inactive: [1] 10.9% | [2] 4.56% | [3] -18.7% | [4] 15.4% | [5] -13% | [6] 45.4%

CCOC(=O)NNC(=O)CCn1c2c(c3ccccc31)CCCC2
inactive: [5] 1.39% | [6] 39.1%
active: [1] 54.1% | [2] 43.4% | [3] 51.3% | [4] 37%

O=C(NC1CCCCC1)C(c1cccnc1)N(C(=O)CCl)c1ccc(F)cc1 (centres undefined)
active: [1] 78.3% | [2] 65.9% | [4] 65.1% | [5] 64.5% | [6] 64.8%
inactive: [3] 20.8%

COc1ccccc1-c1cc2nc(-c3ccccc3)cc(N3CCN(C(=O)c4ccco4)CC3)n2n1
active: [2] 48.6% | [5] 62.7% | [6] 60.3%
inactive: [1] 30.4% | [3] 17.6% | [4] 25.1%

Cc1cc(C(=O)CN2C(=O)c3ccccc3S2(=O)=O)c(C)n1C(C)C
active: [6] 59.6%
inactive: [1] 31.4% | [2] 24.3% | [3] -24.8% | [4] 12.9% | [5] 29.6%

C=CCn1c(C)cc(C(=O)COc2ccc(C)nc2[N+](=O)[O-])c1C
active: [6] 65.9%
inactive: [1] 33.7% | [2] -8.11% | [3] 9.64% | [4] -12.6% | [5] -4.94%

COc1cccc(N(C(=O)CCl)C(C(=O)NCCc2ccccc2)c2cccs2)c1 (centres undefined)
active: [1] 60.3% | [2] 36% | [4] 34% | [6] 63.3%
inactive: [3] 24.3% | [5] 27.8%

CCc1ccc(-c2nc(CSCC(=O)NCc3ccco3)c(C)o2)cc1
inactive: [1] 33.8% | [2] 27.9% | [3] 33.9% | [4] 24.5%
active: [5] 41.4% | [6] 70.5%

O=C1NC(=S)N/C1=C\c1cccnc1
inactive: [5] 0.14% | [6] 44%
active: [1] 49.2% | [2] 36.6% | [3] 52.9% | [4] 33.3%

Cc1[nH]ccc2c1[nH]c1cc(=O)ccc12
active: [1] 56% | [2] 39.5% | [3] 59.1% | [4] 38.7%
inactive: [5] 3.4% | [6] 26%

CC1=C(C(=O)OCc2ccc3c(c2)OCO3)C(c2ccc(O)c([N+](=O)[O-])c2)NC(=O)N1 (centres undefined)
inactive: [5] 20.7% | [6] 33.6%
active: [1] 60% | [2] 37.2% | [3] 58.6% | [4] 35.7%
